The record followed here is PubChem BioAssay (NCI).

About 83,000 compounds went through this panel and 20% of them were active in at least one assay; those are over-represented in the sample as a whole.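 How to read the values: 0–100, growth inhibition (40 = 60% inhibited); 0, no net growth; -100 to 0, cell death (-40 = 40% of starting cells died; -100 = all dead).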 Values without a mark were called inactive. Calls of active or inactive are those of the source. How the source made its calls: active means growth percent below 10; inactive means the rest.

What all share (test): NCI-60 one-dose screen, 48 h (100 = growth as untreated, 0 = no growth, -100 = all killed)
Common to all, as to conditions: 10 µM unless noted

In assay [1] the test system is DU-145 prostate.
The test system of assay [2] is K-562 leukemia.
Assay [3] has as its system MALME-3M melanoma.
Assay [4] deals with MDA-MB-231 breast.
Assay [5] deals with RXF 393 renal.
For assay [6], the system named is SF-268 CNS.
Assay [7] has as its system SF-295 CNS.
Assay [8] has as its system SF-539 CNS.
For assay [9], the system named is UACC-257 melanoma.
Assay [10] relates to M14 melanoma.
Assay [11] concerns HCT-15 colon.
For assay [12], the system named is HT29 colon.
Assay [13] relates to SNB-75 CNS.
Assay [14] relates to SNB-19 CNS.
In assay [15] the test system is U251 CNS.
The test system of assay [16] is PC-3 prostate.
Assay [17] concerns UACC-62 melanoma.
Assay [18] relates to LOX IMVI melanoma.
The subject of assay [19] is SK-MEL-28 melanoma.
Assay [20] relates to SK-MEL-5 melanoma.

As for `Cc1ccc(=O)n(-c2ccc(Br)cc2F)c1`, the growth in assay [1] is 109%; in [2], 99.4%; in assay [3] it was 101%; in [4], 103%; in [5], 103%; in assay [6], 104%. The growth in assay [7] was 100%; in assay [8], 98.9%; in assay [9] it was 102%; in assay [10], 97.4%; in [11], 105%; in assay [12], 107%. Also, the growth in [13] is 74.9%; in assay [14], 105%; in assay [15], 98.1%; in assay [16] it was 91.4%; in assay [17], 101%; in assay [18], 94.5%. Besides, the growth in assay [19] is 108%.

Regarding `Cc1cccc(Cc2cnc(NC(=O)CCc3ccc(C)o3)s2)c1`, the growth in [1] was 18.8%; in [2] it was 6.63% (active); in assay [3] it was 82.8%; in [4], 15.4%; in assay [5] it was 8.05% (active); in assay [6] it was 38%. The growth in assay [7] was 10.4%; in assay [8], 2.41% (active); in [9], 79.6%; in assay [10], 11.5%; in [11], 7.47% (active); in assay [12], 0.165% (active). The growth is 23.9% in [13]; 23.1% in assay [14]; 27.2% in assay [15]; 21.9% in assay [16]; -11.7% (active) in assay [20]; 21.6% in assay [17]. Also, the figures for the growth in assay [18] and in assay [19] were 29.9% and 61%, respectively.

For `Cc1c(Cl)ccc2c(C(=O)Cl)cc(-c3ccccc3)nc12`, the growth is 101% in assay [1]; 97.1% in assay [2]; 104% in [3]; 97% in [4]; 110% in [5]; 102% in assay [6]. Also, the growth in assay [7] is 94.7%; in assay [8] it was 100%; in [9], 87.9%; in assay [10] it was 98.1%; in assay [11], 101%; in assay [12], 116%. Also, the growth in [13] was 97.4%; in assay [14], 98.6%; in [15] it was 96.6%; in assay [20], 96.5%; in [17], 92.7%; in assay [18] it was 94.9%. For the same molecule, the growth in assay [19] is 103%.

Take `O=C1c2ccccc2OC=C(c2ccccc2)N1CCCCN1CCCCC1`: the growth is 48.6% in assay [1]; 15.6% in assay [2]; 67.8% in assay [3]; 73.8% in [4]; 95.7% in [5]; 55.5% in [6]. Further, the growth in assay [7] is 79.3%; in assay [8] it was 95.7%; in assay [9] it was 66.7%; in assay [10], 68%; in [11], 86.2%; in assay [12] it was 13.6%. Further, the growth in assay [13] is 76.1%; in assay [14] it was 50.7%; in assay [15], 30.3%; in assay [16], 23.3%; in [17], 69.1%; in assay [18] it was 54.5%. In addition, in assay [19], the growth was 87.3%.

Take `CSc1ccc(C(=O)C[n+]2cccc(C)c2)cc1`: the growth in [1] is 109%; in [2], 102%; in assay [3], 96.6%; in assay [4], 107%; in [5], 107%; in assay [6] it was 99.4%. The growth in assay [7] was 98.4%; in assay [8], 99.7%; in assay [9], 98.2%; in assay [10], 103%; in [11] it was 103%; in assay [12], 99.8%. Also, the growth in assay [13] was 90.7%; in [14] it was 97.8%; in assay [15] it was 101%; in assay [16], 96%; in assay [17] it was 95.1%; in assay [18], 103%. Moreover, in assay [19], the growth is 105%.

Turning to `COc1ccc2c(c1)OC(N(C(C)=O)C(C)=O)=C(C#N)C2c1ccc(F)cc1` (centres undefined), the growth in assay [1] is 37.9%; in assay [2], 10.2%; in [3], 62.5%; in assay [4], 53.1%; in [5], -2.33% (active); in [6], 54.1%. The growth in [7] is 18.3%; in assay [8] it was 13.9%; in assay [9], 63%; in [10] it was 20.5%; in assay [11], 24.9%; in assay [12], 8.69% (active). Moreover, the growth in assay [13] is 8.71% (active); in assay [14], 28.6%; in assay [15], 30.8%; in [20], 18.9%; in assay [17], 34.5%; in assay [18], 47.7%. For the same molecule, the growth in assay [19] was 64.4%.

On to `Nc1nccc(=S)[nH]1`, for which the growth in assay [1] was 112%; in assay [2], 97.8%; in assay [3], 112%; in [4], 112%; in assay [5], 92.5%; in [6], 98.6%. Moreover, the growth was 103% in assay [7]; 107% in [8]; 75.7% in [9]; 106% in assay [10]; 98.7% in [11]; 75.3% in assay [12]. For the same molecule, the growth in assay [13] was 94%; in [14], 104%; in [15], 102%; in assay [16] it was 102%; in [20] it was 111%; in assay [17], 90%. In addition, the growth in assay [18] was 100%; in [19], 106%.

On to `COc1cc(C(=O)NNC(=O)c2ccccc2O)cc(OC)c1OC`, for which the growth in assay [1] is 104%; in assay [2], 95.7%; in assay [3], 103%; in assay [4] it was 87.5%; in assay [5], 99%; in [6], 98.1%. The growth is 98.2% in assay [7]; 98.5% in assay [8]; 72.4% in [9]; 109% in assay [10]; 105% in assay [11]; 80.6% in assay [12]. Besides, the growth in [13] was 79.2%; in assay [14], 93.3%; in assay [15], 91.6%; in assay [20] it was 86.9%; in assay [17], 81.3%; in assay [18], 102%. The growth in assay [19] was 109%.
